Only some compounds are listed: those with a hit (about 19% of all), similar ones and a draw of the others.
TDP1 cell noCPT: qHTS for Inhibitors of human tyrosyl-DNA phosphodiesterase 1 (TDP1): qHTS in cells in absence of CPT; DT40 Tdp1-/- hTDP1 cells, no CPT, ATP luminescence, 48 h; Potency, µM (titrated, usually from 46.2 µM), for the others: at the highest dose activity change, negative = growth inhibition, actives largely listed as inhibitors; 420,000 compounds, 15% hits; AID 686978, 2013; further: potency means the concentration at half of the fitted maximal effect; on the % scale 0 is the no-effect control and ±100 the full control effect; nearly all actives have a fitted effect of over 55% in size
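A cellular qHTS used chicken DT40 cells lacking endogenous Tdp1 but carrying stably transfected human TDP1. Compounds were applied without camptothecin, and cell growth kinetics were judged by ATP-dependent luminescence after ≥48 hr.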
Chronic BCR inh: chronic active BCR signaling inhibition. 340,000 compounds, 0.05% hits. ABC-DLBCL IkBa-CBG/CBR reporter, luminescence ratio, 4 h. Potency, µM (top dose mostly 46.1 µM), inactives show top-dose activity change, negative = inhibition, actives largely listed as inhibitors. AID 493014; active means well fitted inhibition curve with a large enough effect in the signal ratio, with a control signal flat, not every such curve was filed as active; inconclusive means small, poorly fitted or top-dose-only effect, or effect the other way, or a change in a side signal; the % refers to the signal ratio;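 further: potency means the concentration at half of the fitted maximal effect; plate controls were basal doxycycline-induced cells for no effect and cells given 10 µM MG132 for full effect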
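Cell line TMD8 (human ABC DLBCL), stably expressing tet-inducible CBG68-IkBa fusion and CBR; IMDM/0.5% FBS; cpd up to 46 uM; dox induction, 4 h, 37C/5% CO2; dual luminescence; green/red ratio; MG132 control.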
SW480 rereplic: DNA re-replication induction in SW480 cells; SW480 DNA re-replication, Hoechst DNA content imaging, 48 h; Potency, µM (top dose mostly 46.1 µM), inactives show at the top dose re-replication activation, most hits filed as activators; 340,000 compounds, 1.8% hits; AID 624297; further: potency means the concentration at half of the fitted maximal effect; % of control where 0% means no effect; nearly all actives have a fitted effect of over 55% in size
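250 cells/well; 23 nL cpd via pin tool; 48 hr, 37 C, 5% CO2; Hoechst 40 min; imager read of total nuclear intensity, ex 405/em 500-530 nm.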
MCF10A rerep: induces DNA re-replication in MCF 10a normal breast cells | MCF 10A DNA re-replication, Hoechst nuclear intensity, 48 h | Potency, µM (doses to about 46.1 µM), without a hit: at the top dose activity, positive = re-replication, usual class: activators | 350,000 compounds, 2.9% hits | AID 624296; further: potency means the concentration at half of the fitted maximal effect; % of control where 0% means no effect; nearly all actives have a fitted effect of over 50% in size
IL1B secr inh: inflammasome signaling inhibition, IL-1 beta readout. THP-1 LPS/ATP IL-1B secretion, AlphaLISA, 16 h; hits give low values. activity change, % at 57.5 µM. 360,000 compounds, 4.7% hits. AID 743279; in the data active means activity change below about -50%; inconclusive means mostly about -30% to -49%; further: on the % scale 0 is the no-effect control and ±100 the full control effect
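THP-1 cells pretreated 1 hr with compounds (up to 57.5 uM final), then stimulated with LPS (250 ng/mL final) plus ATP (1.25 mM final); secreted IL-1B measured by AlphaLISA after 16 hr, decreased signal indicating inhibition.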
DT40 TDP1 CPT: growth inhibition of DT40 Tdp1-/-;hTDP1 cells with camptothecin (screen for TDP1 inhibitors). chicken DT40 Tdp1-/-;hTDP1 cells + 20 nM CPT, ATP luminescence, 48 h. Potency, µM (series often up to 46.2 µM), for the others: top-dose activity change, negative = growth inhibition, usual class: inhibitors. 420,000 compounds, 12% hits. AID 686979; further: potency means the concentration at half of the fitted maximal effect; on the % scale 0 is the no-effect control and ±100 the full control effect; nearly all actives have a fitted effect of over 55% in size
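Chicken DT40 Tdp1-/- cells complemented with human TDP1, 400 cells/well, exposed to compounds plus 20 nM camptothecin for at least 48 h at 37 C; viability read as ATP content by CellTiter-Glo luminescence.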
* marks the source's active call; other numbers are inactive results. Unless noted, the call rests on the fitted dose curve; in most records, active means well fitted curve in the direction sought with a large enough effect; inconclusive means small, poorly fitted or top-dose-only effect, or another doubt; inactive means no such curve, though single readings can be large; an effect the other way counts as inactive or inconclusive.

Screening Cc1cc(C)nc(N2Cc3ccccc3C2=N)n1 returned TDP1 cell noCPT 23.1µM*, Chronic BCR inh -1.7%, SW480 rereplic -11.6%, MCF10A rerep -3.9%, IL1B secr inh -16.6 and DT40 TDP1 CPT inconclusive.
`CN1CC(C#N)C2(O)c3ccccc3CCC2C1` (configuration not stated) gave TDP1 cell noCPT 4.7%, Chronic BCR inh 2.0%, SW480 rereplic 0.8%, MCF10A rerep -0.6%, IL1B secr inh -6.0 and DT40 TDP1 CPT 3.9%.
CN1C(=O)C(=Cc2ccccc2OCc2ccc(Cl)cc2)C(=O)N(C)C1=O was read as TDP1 cell noCPT -27.5%, Chronic BCR inh inconclusive, SW480 rereplic -2.7%, MCF10A rerep -0.1%, IL1B secr inh -6.3 and DT40 TDP1 CPT -0.1%.
`COc1cccc(NC(=O)C2CCN(c3nnc(C)c4c(C)n(-c5ccccc5)nc34)CC2)c1` gave TDP1 cell noCPT 23.1µM*, Chronic BCR inh inconclusive and DT40 TDP1 CPT inconclusive.
CCOC(=O)CSc1nn(-c2ccccc2)c(=S)s1 was read as TDP1 cell noCPT -7.7%, Chronic BCR inh -2.9%, SW480 rereplic -7.3%, MCF10A rerep 6.9%, IL1B secr inh 11.7 and DT40 TDP1 CPT -5.4%.
C=C1CCN([C@@H](CC(C)C)C(=O)Nc2ccc(OC)cc2)S(=O)(=O)c2ccccc21 was read as TDP1 cell noCPT 23.1µM*, SW480 rereplic 2.0%, MCF10A rerep -3.5%, IL1B secr inh 2.8 and DT40 TDP1 CPT inconclusive.
Screening Cc1cccc(-c2nc3ccc(C(=O)N4CCC5(CC4)OCCO5)cc3nc2-c2cccc(C)c2)c1 returned TDP1 cell noCPT inconclusive, Chronic BCR inh 5.1%, SW480 rereplic inconclusive, MCF10A rerep inconclusive, IL1B secr inh -77.3* and DT40 TDP1 CPT inconclusive.
CC(C)(C)c1ccc(C(=O)C2CCCN(C3CCC3)C2)cc1 (configuration not stated) was read as TDP1 cell noCPT inconclusive, Chronic BCR inh inconclusive, SW480 rereplic 15.9%, MCF10A rerep inconclusive, IL1B secr inh 16.9 and DT40 TDP1 CPT -29.2%.
Screening Cc1ccc(-n2sc3ccccc3c2=O)cc1 returned TDP1 cell noCPT 3.26µM*, Chronic BCR inh inconclusive, SW480 rereplic inconclusive, MCF10A rerep inconclusive, IL1B secr inh -103.0* and DT40 TDP1 CPT 2.91µM*.
`CC(C)OP(=O)(c1ccc(N(C)C)cc1)C(O)c1ccc(Br)cc1` (configuration not stated) gave TDP1 cell noCPT -26.5%, Chronic BCR inh inconclusive, SW480 rereplic -0.9%, MCF10A rerep 9.7%, IL1B secr inh -4.7 and DT40 TDP1 CPT 4.8%.
`Cc1ccc(CN2C(=O)CN=C(c3ccccc3)c3ccccc32)cc1` gave TDP1 cell noCPT inconclusive, Chronic BCR inh -8.3%, SW480 rereplic -18.2%, MCF10A rerep -1.7%, IL1B secr inh -7.5 and DT40 TDP1 CPT -24.7%.
Screening CC(=O)N1CCN(CC(=O)Nc2ccc(C#N)c(Cl)c2)CC1 returned TDP1 cell noCPT 3.4%, Chronic BCR inh -11.2%, SW480 rereplic -11.2%, MCF10A rerep -2.3%, IL1B secr inh 2.3 and DT40 TDP1 CPT -28.4%.
Screening CCN1CCN(S(=O)(=O)c2ccc(Cl)c(C(=O)Nc3ccc(C(=O)N(CC)CC)cc3)c2)CC1 returned TDP1 cell noCPT inconclusive, Chronic BCR inh -1.8%, SW480 rereplic -22.8%, MCF10A rerep 1.7%, IL1B secr inh 12.9 and DT40 TDP1 CPT 14.6µM*.
For CCOP(=O)(OCC)C(O)c1ccc(OC)cc1 (configuration not stated) the results were TDP1 cell noCPT 5.0%, Chronic BCR inh 0.9%, SW480 rereplic -7.0%, MCF10A rerep -1.0%, IL1B secr inh 8.9 and DT40 TDP1 CPT 9.5%.
For Cc1cccc2nc(-c3ccccc3)c(-c3ccc(CN4CCC(n5c(=O)[nH]c6ccccc65)CC4)cc3)nc12 the results were TDP1 cell noCPT 13µM*, IL1B secr inh -51.2* and DT40 TDP1 CPT 9.2µM*.
For COc1cc(C2c3cc4c(c(O)c3CC3COC(=O)C32)OCO4)cc(OC)c1OC (configuration not stated) the results were TDP1 cell noCPT 0.116µM*, SW480 rereplic 0.0517µM*, MCF10A rerep inconclusive, IL1B secr inh 24.1 and DT40 TDP1 CPT 0.092µM*.
Nc1nc2ccc(Cl)cc2c2nc(-c3ccco3)nn12 was read as TDP1 cell noCPT 8.91µM*, Chronic BCR inh 14.9% and DT40 TDP1 CPT 6.31µM*.
CC(C)CC1C(=O)N(Cc2cn(CC3CCCCC3)nn2)CCS(=O)(=O)N1Cc1ccc(-c2ccc(F)nc2)cc1 (configuration not stated) was read as TDP1 cell noCPT 18.4µM*, IL1B secr inh -3.0 and DT40 TDP1 CPT 20.6µM*.
Screening CCn1c(O)c(C(c2ccccn2)c2c(O)n(CC)c(=S)[nH]c2=O)c(=O)[nH]c1=S returned TDP1 cell noCPT -25.2%, Chronic BCR inh 8.8%, SW480 rereplic -8.3%, MCF10A rerep 1.6%, IL1B secr inh -12.1 and DT40 TDP1 CPT 0.7%.
Cc1oc(-c2cccc(Cl)c2)nc1CN1CCC(C(=O)NCCCN2CCN(c3cccc(Cl)c3)CC2)CC1 was read as TDP1 cell noCPT 18.4µM* and DT40 TDP1 CPT 14.6µM*.
Screening C[C@@H]1CN([C@H](C)CO)C(=O)CCCn2cc(nn2)CO[C@H]1CN(C)C(=O)Oc1cccc2ccccc12 returned TDP1 cell noCPT -26.7%, IL1B secr inh 11.2 and DT40 TDP1 CPT 11.4%.
O=C1NC(=O)N(Cc2ccccc2Cl)C(=O)/C1=C/c1cccs1 was read as TDP1 cell noCPT 4.61µM*, Chronic BCR inh 5.1%, SW480 rereplic inconclusive, MCF10A rerep inconclusive, IL1B secr inh inconclusive and DT40 TDP1 CPT 6.51µM*.
For CC(=O)c1cc(C#N)c(N2CCN(C)CC2)nc1C the results were TDP1 cell noCPT -7.1%, Chronic BCR inh -0.1%, SW480 rereplic -1.5%, MCF10A rerep -29.1%, IL1B secr inh 1.8 and DT40 TDP1 CPT 15.2%.
For COc1ccc(C(=O)Nc2ccc(N3CCN(C(=O)c4cccs4)CC3)cc2)cc1Br the results were TDP1 cell noCPT 18.4µM*, Chronic BCR inh inconclusive, SW480 rereplic inconclusive, MCF10A rerep 18.4µM*, IL1B secr inh -23.1 and DT40 TDP1 CPT 20.6µM*.

From PubChem BioAssay
